Source: the supplement of paper PMC10849652
Of roughly 7,900 targets only a part is listed; those with a hit were picked by preference. About 0.6% of all pairs of compound and target were hits.

Key:
Assay in all cases: log2 fold change, soluble protein after heating vs DMSO (PISA); higher = thermal stabilisation; K562 cells, 10 uM, 30 min; active = over 0.2 and 3.5 SD of the protein, either way, in both replicates (recomputed)
saracatinib = compound: CN1CCN(CCOc2cc(OC3CCOCC3)c3c(Nc4c(Cl)ccc5c4OCO5)ncnc3c2)CC1 [saracatinib]
In short: (§1)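 Thermal stability values are relative to control samples and come from duplicates. They are expressed as log2 fold changes. For measurement, K562 cells (2×10^6 cells/mL) received 10 μM compound for 30 min, and aliquots were heated for 3 min over 48°C-58°C, pooled, and extracted at 4°C in PBS with 0.5% NP-40. Soluble protein, the supernatant after 21,000xg for 90 min, was quantified by TMTpro 16plex LC-MS/MS with equalised channel sums.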

sotrastaurin = compound: CN1CCN(c2nc(C3=C(c4c[nH]c5ccccc45)C(=O)NC3=O)c3ccccc3n2)CC1 [sotrastaurin]
In short: as §1

alvocidib = compound: CN1CC[C@H](c2c(O)cc(O)c3c(=O)cc(-c4ccccc4Cl)oc23)[C@H](O)C1 [alvocidib]
In short: as §1

Tubastatin A = compound: CN1CCc2c(c3ccccc3n2Cc2ccc(C(=O)NO)cc2)C1 [Tubastatin A]
In short: as §1

[1] = compound: CNC(=O)C1=CC=CC=C1NC2=NC(=NC=C2Cl)NC3=C(C=C(C=C3)N4CCOCC4)OC
In short: as §1

defactinib = compound: CNC(=O)c1ccc(Nc2ncc(C(F)(F)F)c(NCc3nccnc3N(C)S(C)(=O)=O)n2)cc1 [defactinib]
In short: as §1

rucaparib = compound: CNCc1ccc(-c2[nH]c3cc(F)cc4c3c2CCNC4=O)cc1 [rucaparib]
In short: as §1

[2] = compound: CNc1nc(-c2ccc3c(N)n[nH]c3c2)cc(N2C[C@@H](C(=O)NC3CCCCC3)CC[C@H]2C)n1
In short: as §1

encorafenib = compound: COC(=O)N[C@@H](C)CNc1nccc(-c2cn(C(C)C)nc2-c2cc(Cl)cc(NS(C)(=O)=O)c2F)n1 [encorafenib]
In short: as §1

[3] = compound: COC(=O)[C@H](CCSC)NC(=O)C1=C(C=C(C=C1)NC[C@H](CS)N)C2=CC=CC=C2
In short: as §1

[4] = compound: COC1=CC=C(C=C1)CN2C=CC3=C2C=C(C=C3)C(=O)NO
In short: as §1

filanesib = compound: CON(C)C(=O)N1N=C(c2cc(F)ccc2F)S[C@@]1(CCCN)c1ccccc1 [filanesib]
In short: as §1

zotarolimus = compound: CO[C@H]1C[C@@H]2CC[C@@H](C)[C@@](O)(O2)C(=O)C(=O)N2CCCC[C@H]2C(=O)O[C@H]([C@H](C)C[C@@H]2CC[C@H](n3cnnn3)[C@H](OC)C2)CC(=O)[C@H](C)/C=C(\C)[C@@H](O)[C@@H](OC)C(=O)[C@H](C)C[C@H](C)/C=C/C=C/C=C/1C [zotarolimus]
In short: as §1

idasanutlin = compound: COc1cc(C(=O)O)ccc1NC(=O)[C@@H]1N[C@@H](CC(C)(C)C)[C@](C#N)(c2ccc(Cl)cc2F)[C@H]1c1cccc(Cl)c1F [idasanutlin]
In short: as §1

alisertib = compound: COc1cc(Nc2ncc3c(n2)-c2ccc(Cl)cc2C(c2c(F)cccc2OC)=NC3)ccc1C(=O)O [alisertib]
In short: as §1

[5] = compound: COc1cc2nc(-c3cc(F)ccc3O)nc(N[C@@H]3CNC[C@H]3C(C)(C)O)c2cc1OC
In short: as §1

gefitinib = compound: COc1cc2ncnc(Nc3ccc(F)c(Cl)c3)c2cc1OCCCN1CCOCC1 [gefitinib]
In short: as §1

[6] = compound: COc1cccc2cc(-c3nc([C@H]4CC[C@H](C(=O)O)CC4)n4ncnc(N)c34)[nH]c12
In short: as §1

lapatinib = compound: CS(=O)(=O)CCNCc1ccc(-c2ccc3ncnc(Nc4ccc(OCc5cccc(F)c5)c(Cl)c4)c3c2)o1 [lapatinib]
In short: as §1

pictilisib = compound: CS(=O)(=O)N1CCN(Cc2cc3nc(-c4cccc5[nH]ncc45)nc(N4CCOCC4)c3s2)CC1 [pictilisib]
In short: as §1

Measured: log2 fold change

RETSAT (UniProt Q6NUM9)
Sequence of UniProt Q6NUM9 (Q6NUM9 whole entry, looked up): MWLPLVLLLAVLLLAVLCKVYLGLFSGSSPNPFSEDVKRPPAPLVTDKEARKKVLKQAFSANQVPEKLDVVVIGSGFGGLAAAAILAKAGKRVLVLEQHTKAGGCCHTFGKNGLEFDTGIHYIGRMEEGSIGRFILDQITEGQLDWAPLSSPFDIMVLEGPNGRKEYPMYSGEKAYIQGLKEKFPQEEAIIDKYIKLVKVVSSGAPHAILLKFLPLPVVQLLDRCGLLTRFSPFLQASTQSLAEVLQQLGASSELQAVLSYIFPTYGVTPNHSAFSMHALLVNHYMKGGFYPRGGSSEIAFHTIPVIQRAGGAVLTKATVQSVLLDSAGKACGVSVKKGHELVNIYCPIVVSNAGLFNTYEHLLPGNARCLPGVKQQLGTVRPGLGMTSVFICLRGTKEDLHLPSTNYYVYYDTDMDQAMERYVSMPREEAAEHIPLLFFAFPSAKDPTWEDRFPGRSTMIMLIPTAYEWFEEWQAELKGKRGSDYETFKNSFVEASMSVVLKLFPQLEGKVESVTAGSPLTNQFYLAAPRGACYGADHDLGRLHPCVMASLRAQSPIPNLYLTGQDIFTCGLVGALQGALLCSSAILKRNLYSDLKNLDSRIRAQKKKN
inactive: saracatinib -0.088 | sotrastaurin 0.054 | alvocidib 0.03 | Tubastatin A 0.185 | [1] 0.02 | defactinib -0.05 | rucaparib -0.001 | [2] -0.014 | encorafenib 0.012 | [3] -0.075 | [4] 0.051 | filanesib 0.109 | zotarolimus 0.094 | idasanutlin -0.077 | alisertib 0.067 | [5] 0.064 | gefitinib 0.052 | [6] -0.093 | lapatinib 0.192 | pictilisib 0.074

RRP36 (UniProt Q96EU6)
Sequence of UniProt Q96EU6 (Q96EU6 whole entry, looked up): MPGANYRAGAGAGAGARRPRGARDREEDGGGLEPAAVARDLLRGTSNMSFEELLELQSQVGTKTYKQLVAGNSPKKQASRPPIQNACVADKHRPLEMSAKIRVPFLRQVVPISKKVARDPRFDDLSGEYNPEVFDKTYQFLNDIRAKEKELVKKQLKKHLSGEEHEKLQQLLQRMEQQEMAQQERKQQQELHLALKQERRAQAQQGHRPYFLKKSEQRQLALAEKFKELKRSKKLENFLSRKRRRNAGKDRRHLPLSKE
inactive: saracatinib -0.021 | sotrastaurin -0.067 | alvocidib 0.211 | Tubastatin A 0.17 | [1] 0.073 | defactinib 0.351 | rucaparib 0.057 | [2] 0.007 | encorafenib 0.092 | [3] 0.05 | filanesib 0.372 | zotarolimus -0.054 | idasanutlin 0.203 | alisertib -0.217 | [5] 0.01 | gefitinib -0.042 | [6] -0.268 | lapatinib 0.088 | pictilisib -0.181

SEPTIN5 (UniProt G3XAH0)
inactive: saracatinib 0.045 | sotrastaurin 0.023 | alvocidib -0.033 | Tubastatin A -0.038 | [1] 0.042 | defactinib -0.023 | [2] 0.032 | [3] 0.028 | filanesib -0.044 | zotarolimus 0.045 | idasanutlin 0.027 | alisertib 0.003 | [5] 0.011 | gefitinib -0.057 | [6] 0.036 | lapatinib 0.094 | pictilisib 0.051

SCAMP2 (UniProt O15127)
Sequence of UniProt O15127 (O15127 whole entry, looked up): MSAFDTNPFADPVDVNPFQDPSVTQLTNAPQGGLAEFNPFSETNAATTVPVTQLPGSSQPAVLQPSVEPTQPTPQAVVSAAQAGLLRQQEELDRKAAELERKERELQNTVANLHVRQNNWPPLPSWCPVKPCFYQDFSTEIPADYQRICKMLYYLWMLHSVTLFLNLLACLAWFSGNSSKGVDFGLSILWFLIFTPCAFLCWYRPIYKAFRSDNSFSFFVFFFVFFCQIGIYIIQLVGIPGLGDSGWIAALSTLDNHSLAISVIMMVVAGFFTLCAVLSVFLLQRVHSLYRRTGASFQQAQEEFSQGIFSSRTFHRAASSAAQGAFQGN
inactive: saracatinib 0.084 | sotrastaurin 0.096 | alvocidib -0.155 | Tubastatin A 0.019 | [1] 0.027 | defactinib -0.086 | rucaparib -0.321 | [2] 0.028 | encorafenib 0.349 | [3] 0.101 | filanesib 0.036 | zotarolimus 0.171 | idasanutlin -0.1 | alisertib -0.087 | [5] -0.035 | gefitinib 0.036 | [6] 0.042 | lapatinib 0.009 | pictilisib 0.199

RHEB (UniProt Q15382)
Sequence of UniProt Q15382 (Q15382 whole entry, looked up): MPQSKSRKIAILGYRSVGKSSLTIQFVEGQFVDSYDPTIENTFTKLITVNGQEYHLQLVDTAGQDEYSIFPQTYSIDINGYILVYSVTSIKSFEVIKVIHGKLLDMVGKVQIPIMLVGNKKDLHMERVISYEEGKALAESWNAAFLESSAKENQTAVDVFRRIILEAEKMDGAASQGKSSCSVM
inactive: saracatinib 0.047 | sotrastaurin 0.04 | alvocidib -0.008 | Tubastatin A -0.054 | [1] -0.032 | defactinib 0.002 | rucaparib -0.084 | [2] -0.011 | encorafenib 0.025 | [3] 0 | [4] -0.007 | filanesib -0.08 | zotarolimus 0.016 | idasanutlin -0.049 | alisertib -0.03 | [5] 0.032 | gefitinib 0.015 | [6] 0.057 | lapatinib 0.005 | pictilisib 0.029

RAF1 isoform 2 (UniProt P04049)
Sequence of UniProt P04049 (P04049 whole entry, looked up): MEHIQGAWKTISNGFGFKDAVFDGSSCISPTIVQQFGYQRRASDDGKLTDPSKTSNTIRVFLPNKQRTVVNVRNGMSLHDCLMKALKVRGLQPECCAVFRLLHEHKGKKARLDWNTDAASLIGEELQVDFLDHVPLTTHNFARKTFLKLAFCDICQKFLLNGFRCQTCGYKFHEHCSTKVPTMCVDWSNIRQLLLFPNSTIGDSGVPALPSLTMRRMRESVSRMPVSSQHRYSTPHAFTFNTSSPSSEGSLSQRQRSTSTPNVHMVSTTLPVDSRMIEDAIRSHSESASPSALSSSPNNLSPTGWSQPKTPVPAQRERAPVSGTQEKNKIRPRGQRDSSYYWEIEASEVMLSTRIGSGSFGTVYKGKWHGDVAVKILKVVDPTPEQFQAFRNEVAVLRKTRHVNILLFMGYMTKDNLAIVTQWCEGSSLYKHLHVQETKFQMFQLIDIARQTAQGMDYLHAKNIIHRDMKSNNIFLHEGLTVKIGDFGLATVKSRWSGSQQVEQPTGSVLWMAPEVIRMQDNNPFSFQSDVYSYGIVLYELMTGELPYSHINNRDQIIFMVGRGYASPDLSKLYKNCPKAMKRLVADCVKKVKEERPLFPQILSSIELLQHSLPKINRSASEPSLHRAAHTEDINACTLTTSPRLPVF
inactive: saracatinib -0.029 | sotrastaurin -0.167 | alvocidib -0.105 | Tubastatin A -0.036 | [1] 0.078 | defactinib -0.075 | rucaparib 0.125 | [2] 0.176 | [3] -0.069 | [4] 0.035 | filanesib 0.085 | zotarolimus -0.024 | idasanutlin -0.102 | alisertib 0.139 | [5] -0.246 | [6] -0.067 | lapatinib 0.051 | pictilisib 0.207
active: encorafenib 0.737

RRAGC (UniProt Q9HB90)
Sequence of UniProt Q9HB90 (Q9HB90 whole entry, looked up): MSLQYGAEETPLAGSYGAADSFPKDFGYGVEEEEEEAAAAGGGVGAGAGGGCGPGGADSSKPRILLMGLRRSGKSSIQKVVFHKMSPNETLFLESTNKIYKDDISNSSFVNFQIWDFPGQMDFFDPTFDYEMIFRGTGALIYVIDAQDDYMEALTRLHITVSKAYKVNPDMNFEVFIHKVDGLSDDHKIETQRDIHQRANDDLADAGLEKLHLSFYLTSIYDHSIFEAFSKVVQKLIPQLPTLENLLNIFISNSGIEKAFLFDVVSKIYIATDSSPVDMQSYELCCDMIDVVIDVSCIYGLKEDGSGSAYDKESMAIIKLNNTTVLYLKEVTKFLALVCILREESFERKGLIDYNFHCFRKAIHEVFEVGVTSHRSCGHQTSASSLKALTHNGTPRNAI
inactive: saracatinib 0.023 | sotrastaurin 0.006 | alvocidib -0.013 | Tubastatin A -0.025 | [1] -0.014 | defactinib -0.005 | rucaparib -0.058 | [2] -0.063 | encorafenib 0.036 | [3] -0.005 | [4] -0.028 | filanesib -0.095 | zotarolimus -0.009 | idasanutlin -0.065 | alisertib -0.003 | [5] 0.011 | gefitinib -0.01 | [6] 0.057 | lapatinib -0.01 | pictilisib 0.066

RPS6KA3 (UniProt P51812)
Sequence of UniProt P51812 (P51812 whole entry, looked up): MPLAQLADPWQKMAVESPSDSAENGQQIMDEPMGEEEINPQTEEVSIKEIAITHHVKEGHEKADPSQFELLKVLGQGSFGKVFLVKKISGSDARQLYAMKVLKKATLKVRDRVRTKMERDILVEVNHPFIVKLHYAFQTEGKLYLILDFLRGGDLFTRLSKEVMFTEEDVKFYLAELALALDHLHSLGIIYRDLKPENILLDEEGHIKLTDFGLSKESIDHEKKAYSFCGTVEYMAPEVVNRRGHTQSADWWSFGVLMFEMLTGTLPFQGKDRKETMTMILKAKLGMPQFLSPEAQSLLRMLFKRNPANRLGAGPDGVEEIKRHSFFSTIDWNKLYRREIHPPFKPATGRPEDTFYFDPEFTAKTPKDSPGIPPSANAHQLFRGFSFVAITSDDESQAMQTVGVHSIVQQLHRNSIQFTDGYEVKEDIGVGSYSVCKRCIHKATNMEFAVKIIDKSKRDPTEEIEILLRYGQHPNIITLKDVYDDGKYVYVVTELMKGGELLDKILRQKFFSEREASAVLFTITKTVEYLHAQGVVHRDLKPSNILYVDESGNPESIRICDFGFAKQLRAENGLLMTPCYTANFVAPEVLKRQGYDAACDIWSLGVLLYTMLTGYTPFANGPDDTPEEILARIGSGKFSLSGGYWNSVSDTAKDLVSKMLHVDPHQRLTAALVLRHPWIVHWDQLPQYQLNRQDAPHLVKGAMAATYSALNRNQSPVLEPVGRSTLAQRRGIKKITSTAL
inactive: saracatinib 0.021 | sotrastaurin -0.049 | alvocidib -0.046 | Tubastatin A 0.019 | defactinib -0.148 | rucaparib 0.006 | [2] -0.049 | encorafenib -0.01 | [3] -0.027 | [4] -0.013 | filanesib 0 | zotarolimus 0.033 | idasanutlin -0.008 | [5] -0.221 | gefitinib -0.033 | [6] 0.013 | lapatinib 0.011 | pictilisib -0.011
